# Screening data from PubChem BioAssay.
# ELG1 repair inh: inhibitors of ELG1-dependent DNA repair in HEK293T cells | HEK293T ELG1-luciferase reporter, luminescence, 16 h; DNA damage induced by 5-fluorouridine | AID 504467 | Potency, µM (titrated, usually from 46.1 µM), inactives show at the top dose activity change, negative = inhibition, hits mostly inhibitors | 330,000 tested, 2.3% active; note: potency is the fitted concentration of half-maximal effect; nearly all actives have a fitted effect of over 55% in size
#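 Cells (2,000 per well) received 5-fluorouridine plus test compound or DMSO and were incubated 16 hr at 37 °C, 5% CO2. Luciferase activity was read by luminescence 30 min after ONE-Glo addition; signal suppression marked inhibition of damage-induced ELG1 function.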
# DT40 TDP1 CPT: growth inhibition of DT40 Tdp1-/-;hTDP1 cells with camptothecin (screen for TDP1 inhibitors); chicken DT40 Tdp1-/-;hTDP1 cells + 20 nM CPT, ATP luminescence, 48 h; Potency, µM (series often up to 46.2 µM), inactives show at the top dose activity change, negative = growth inhibition, hits mostly inhibitors; 420,000 tested, 12% active; AID 686979; note: potency is the fitted concentration of half-maximal effect; nearly all actives have a fitted effect of over 55% in size
#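 Cell growth measured by CellTiter-Glo luminescence after a minimum 48 h, 37 C compound exposure with 20 nM CPT in Tdp1-knockout DT40 cells stably expressing hTDP1, seeded 400/well; qHTS titration format.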
# IL1B secr inh: inflammasome signaling inhibition, IL-1 beta readout. THP-1 LPS/ATP IL-1B secretion, AlphaLISA, 16 h; hits give low values. 360,000 tested, 4.7% active. activity change, % at 57.5 µM; in the data active = activity change below about -50%; inconclusive = mostly about -30% to -49%
#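 Secreted IL-1B measured by AlphaLISA bead assay after 16 h compound exposure of THP-1 cells; compounds (final up to 57.5 uM) added 1 h before LPS (250 ng/mL) and ATP (1.25 mM) stimulation; lower signal means less secretion.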
# HT1080NT lethal: kills 2HG-producing HT-1080-NT fibrosarcoma cells. HT-1080-NT fibrosarcoma viability, CellTiter-Glo ATP luminescence, 48 h. Potency, µM (series often up to 46.1 µM), inactives show at the top dose activity, negative = less viability, hits mostly cytotoxic. 360,000 tested, 1.6% active;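 note: NT is the 2HG producing partner of a matched IDH1 knockdown line; potency is the fitted concentration of half-maximal effect; 0% = DMSO-treated cells and -100% = media-only wells without cells; nearly all actives have a fitted effect of over 55% in size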
#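 Viability of the 2HG-overproducing fibrosarcoma line after 48 hours of compound exposure at 37 degrees C was determined by luminescence with CellTiter-Glo, and concentration-effect curves were then fitted and categorized.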
# TDP1 cell noCPT: qHTS for Inhibitors of human tyrosyl-DNA phosphodiesterase 1 (TDP1): qHTS in cells in absence of CPT | DT40 Tdp1-/- hTDP1 cells, no CPT, ATP luminescence, 48 h | Potency, µM (doses to about 46.2 µM), inactives show at the highest dose activity change, negative = growth inhibition, most hits filed as inhibitors | 420,000 tested, 15% active | AID 686978, 2013; note: potency is the fitted concentration of half-maximal effect; nearly all actives have a fitted effect of over 55% in size
#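 Growth kinetics read by CellTiter-Glo luminescence after ≥48 hr at 37 °C. Cells: DT40 Tdp1-/- stably carrying human TDP1, 400 per well, compound exposure in the absence of CPT (DMSO vehicle).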
# HT1080 IDH1KD tx: kills HT-1080 cells with IDH1 knockdown. HT-1080 IDH1 knockdown viability, ATP luminescence, 48 h. Potency, µM (titrated, usually from 46.1 µM), for the others: at the highest dose activity, negative = toxicity, most hits filed as cytotoxic. 360,000 tested, 2% active. AID 686971;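 note: potency is the fitted concentration of half-maximal effect; 0% = DMSO wells and -100% = cell-free medium wells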
#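 Cytotoxicity counter-line: IDH1KD HT-1080, 48 h, CellTiter-Glo. Curves classed by r2, magnitude and activity.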
# Numbers without * were called inactive; ? = inconclusive; nt = no result given; [ ] = remark or other dose. An excerpt weighted towards active compounds, which were near 19% of everything screened. Unless noted, calls come from the whole dose curve; as a rule, active = well fitted curve in the direction sought with a large enough effect; inconclusive = small, poorly fitted or top-dose-only effect, or another doubt; inactive = no such curve, though single readings can be large; an effect the other way counts as inactive or inconclusive. Unless noted, % is set by controls: 0 for no effect and ±100 for the full control effect.
SMILES,ELG1 repair inh,DT40 TDP1 CPT,IL1B secr inh,HT1080NT lethal,TDP1 cell noCPT,HT1080 IDH1KD tx
CC(=O)Nc1ccccc1C,?,-3.3%,-1.0,-4.0%,8.9%,9.9%
Cn1c2ccc(F)cc2c2nnc(SCCN3CCOCC3)nc21,?,1.3%,7.8,-7.0%,-15.9%,-3.8%
Cc1nc2c(cnn2-c2ccccc2Cl)c(=O)n1-c1ccc(N2CCC(C)CC2)cc1,16.4µM*,16.4µM*,?,-10.0%,?,-27.1%
O=C(COC(=O)c1ccccc1OCC(=O)Nc1ccc(Br)cc1)Nc1ccccc1,11.0%,?,12.0,2.0%,?,-0.2%
O=C(Cc1ccc([N+](=O)[O-])cc1)Nc1cccc(C(F)(F)F)c1,-14.4%,?,-6.0,-2.4%,?,-0.3%
Cc1cccc(C)c1-n1nnnc1-c1nc2cc3ccccc3cc2[nH]c1=O,nt,0.517µM*,8.2,0.651µM*,0.731µM*,0.366µM*
CC(=O)c1sc(NC(=O)CSCc2c(C)noc2C)nc1-c1ccccc1,-33.2%,-24.8%,-14.7,1.0%,?,5.9%
CC(=O)N1CCc2cc(S(=O)(=O)NC(Cc3ccccc3)C(=O)Nc3ccc(Cl)cc3)ccc21 (centres undefined),nt,-20.7%,nt,nt,-25.6%,nt
Cc1ccccc1Oc1ccc(NC(=O)C2CC=CCC2C(=O)O)cc1 (centres undefined),-0.8%,14.6µM*,0.0,-5.4%,6.51µM*,-3.8%
CN(CC(=O)Nc1ccc(F)c(F)c1F)C(=O)CCN1C(=O)C2CC=CCC2C1=O (centres undefined),nt,-10.8%,28.3,-1.0%,-24.8%,7.3%
O=C(CSc1ncc(CO)n1Cc1ccccc1)Nc1ccc(C(F)(F)F)cc1,nt,14.6µM*,nt,nt,23.1µM*,nt
CCc1nc2cc(C(=O)N3CCCN(C=O)CC3)cc(NC(=O)c3ccccc3OC)c2n1C,nt,15.0%[9.04 µM],nt,nt,-11.7%,nt
O=C(NCCN1CCCCC1)Nc1ccc(F)cc1,0.1%,-1.9%,-10.5,-4.2%,-19.5%,8.2%
CC1SCC(NC(=O)c2cccc(Cl)c2)CS1 (centres undefined),-5.5%,14.6µM*,7.0,7.5%,11.6µM*,1.6%
CCCOc1ccc(-c2nc3c(c(=O)[nH]c(=O)n3Cc3ccccc3)n2CCO)cc1OCC,-27.8%,?,0.9,-21.1%,16.4µM*,-0.9%
COc1ccc(CNC(=O)CN(Cc2ccc(OC)cc2)C(=O)CCC(=O)Nc2ccccn2)cc1,-0.9%,-15.5%,17.3,2.5%,-12.4%,-10.5%
COc1ccc(C2/C=C\CN(C(=O)Nc3ccccc3)CC(=O)N2Cc2ccc(F)cc2)cc1 (centres undefined),14.1%,?,2.3,-0.8%,?,-1.6%
CC1=NN(C2=NS(=O)(=O)c3ccccc32)C(C)(O)C1 (centres undefined),26.6%,0.411µM*,21.1,1.6%,0.366µM*,4.2%
N#Cc1cnc(SCC(=O)NNC(=O)COc2cccc3ccccc23)nc1N,-14.3%,1.2%,33.2,9.3%,3.5%,6.5%
CCN1C(=O)[C@H]2[C@@H](c3ccc(-c4ccccc4)cc3)N[C@@](Cc3ccccc3)(C(=O)OC)[C@H]2C1=O,-23.3%,?,-53.3*,21.5%,18.4µM*,-1.1%
O=C1CC(c2ccccc2)CC(O)=C1C=NCCN1CCN(Cc2ccccc2)CC1 (centres undefined),4.5%,?,10.4,5.5%,-12.6%,-19.3%
O=C(Nc1cccc(-n2cnnn2)c1)c1ccoc1COc1ccc(Cl)cc1,?,?,49.1,-15.5%,?,-29.5%
Cc1nc2sc(-c3ccccc3)cc2c(=O)[nH]1,?,?,24.2,?,?,?
COc1ccc(CNC2CCCc3ccccc32)cc1OC (centres undefined),-25.9%,?,-8.1,-22.1%,18.4µM*,-0.1%
CC(OC(=O)c1ccc2ccccc2c1)C(=O)N(C)Cc1ccccc1 (centres undefined),-19.7%,?,1.9,-5.0%,20.6µM*,-10.1%
SMILES,ELG1 repair inh,DT40 TDP1 CPT,IL1B secr inh,HT1080NT lethal,TDP1 cell noCPT,HT1080 IDH1KD tx
CC(C)(C)c1nnc(NC(=O)CCS(=O)(=O)Cc2ccccc2)s1,-1.7%,9.2µM*,-1.6,-27.0%,11.6µM*,?
CCn1cc(C(=O)NCc2ccccc2Cl)c(=O)c2cc(S(=O)(=O)N3CCCCCC3)ccc21,nt,?,nt,nt,20.6µM*,nt
Cc1nnc(-c2ccc(Oc3ccc(Br)cc3)c([N+](=O)[O-])c2)o1,-10.4%,?,13.3,-7.8%,13µM*,-0.2%
Cc1cccc2sc(N(CCN(C)C)C(=O)/C=C/c3cccs3)nc12,-18.4%,16.4µM*,-93.3*,?,18.4µM*,?
COc1cc(NS(=O)(=O)c2cc(NC(C)=O)ccc2OC)c(OC)cc1NC(=O)c1ccccc1,nt,5.5%,-4.1,11.6%,-9.6%,6.4%
C=CCNc1ncnc2c1ncn2[C@H]1CN(CCN2CCOCC2)C[C@@H](CO)O1,nt,-2.8%,0.9,?,10.4%,11.6%
Cc1cc(=O)[nH]c(SCC(=O)N2CCN(S(=O)(=O)c3ccccc3)C2)n1,-9.1%,-3.3%,28.1,5.7%,3.2%,7.0%
CCOc1cc(C(=O)N2CCc3c([nH]c4ccccc34)C2c2ccccc2)cc(OCC)c1OCC (centres undefined),nt,6.51µM*,nt,nt,5.8µM*,nt
Cc1ccccc1Cn1cnc2c([N+](=O)[O-])c(C)c(C)cc21,?,?,7.9,-4.7%,?,-0.1%
COC(=O)c1cc(NC(=O)c2sc3ncn(Cc4cccc(F)c4)c(=O)c3c2C)cc(C(=O)OC)c1,nt,-27.0%,nt,nt,?,nt
COc1cc(Cn2c3ccc(NC(=O)CCc4ccccc4)cc3c(=O)n2C)ccc1F,nt,6.51µM*,39.8,?,2.91µM*,?
C=CC[C@H](CC(=O)N[C@H](CO)Cc1ccccc1)C(=O)N[C@H](COC(=O)[C@H](CC=C)CC(=O)OC(C)(C)C)Cc1c[nH]c2ccccc12,-16.3%,?,-15.6,-6.0%,?,-1.1%
NCCC(=O)O,nt,1.1%,nt,nt,-23.7%,nt
CCOC(=O)c1c(C)[nH]c(C)c1C(=O)COC(=O)C1CCCN1S(=O)(=O)c1ccccc1F (centres undefined),-22.1%,11.6µM*,27.3,1.1%,14.6µM*,0.0%
O=C(COC(=O)/C=C/c1ccccc1Cl)NC1CC1,nt,-2.6%,0.0,4.2%,-2.6%,-7.8%
Cc1ccc(S(=O)(=O)c2ccc(Cl)cc2)cc1S(=O)(=O)N1CCN(C)CC1,-12.3%,14.1µM*,2.7,-2.9%,?,-19.4%
